Screen size: about 190,000 compounds; about 810 (0.43%) were called active. Rule as the data show it: active = inhibition above about 50%; inactive = the rest. Shown is part of a subset that was picked to be rich in actives.
The compounds below were run against Mannose-6-phosphate isomerase (Homo sapiens) (UniProt P34949) (assay: inhibitors of human PMI, primary screen, biochemical, fluorescence intensity, coupled assay (AID 1209;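 also: plate controls were DMSO vehicle for no effect and wells lacking substrate for full effect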)). Conditions: purified PMI enzyme, at 20 µM, active compounds read high.
Chain of Mannose-6-phosphate isomerase (Homo sapiens) (P34949 whole entry, looked up): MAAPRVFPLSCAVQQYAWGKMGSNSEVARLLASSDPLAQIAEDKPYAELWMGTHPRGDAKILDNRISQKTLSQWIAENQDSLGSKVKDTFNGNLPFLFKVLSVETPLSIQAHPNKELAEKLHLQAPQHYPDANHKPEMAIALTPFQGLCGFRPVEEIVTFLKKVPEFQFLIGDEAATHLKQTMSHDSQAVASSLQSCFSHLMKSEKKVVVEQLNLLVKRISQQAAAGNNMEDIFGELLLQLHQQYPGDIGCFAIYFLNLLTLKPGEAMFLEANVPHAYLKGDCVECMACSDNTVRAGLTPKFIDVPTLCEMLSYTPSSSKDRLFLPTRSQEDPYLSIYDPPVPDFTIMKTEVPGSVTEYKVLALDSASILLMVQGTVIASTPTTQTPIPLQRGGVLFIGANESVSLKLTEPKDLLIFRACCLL

Structure (SMILES) | inhibition
CCOC(=O)c1nn(-c2ccc(F)cc2)c(=O)c2c(N)scc12 | 40.7% (inactive)
Cc1ccc(NS(=O)(=O)c2cc(C(=O)O)ccc2Cl)c(C)c1 | -31.1% (inactive)
CCOC(=O)c1c(NC(=O)CSc2nnnn2-c2ccc(OC)cc2)sc(C)c1C | 60% (active)
Cc1sc2nc(CSc3n[nH]c(N)n3)[nH]c(=O)c2c1C | -10.2% (inactive)
CC(=O)N1CCN(C(=S)c2ccc(-c3ccc(Cl)cc3)o2)CC1 | 63.9% (active)
O=C1NC(=S)S/C1=C\c1ccc(SCc2ccccc2)o1 | 80.4% (active)
COc1ccc(/C=N/Nc2cc(N(C)C)nc(N(C)C)n2)cc1 | 61.2% (active)
Cc1ccc(/C=C2\SC(=S)N(Cc3ccccc3)C2=O)o1 | 18.3% (inactive)
Cc1ccc2c(c1)cc(CN(Cc1ccco1)C(=O)COc1ccccc1)c1nnnn12 | -0.9% (inactive)
CCc1nnc(NC(=O)c2ccc(S(=O)(=O)N3CCN(Cc4ccccc4)CC3)cc2)s1 | -1.5% (inactive)
Cc1ccc(O)c(/C=N/NC(=O)c2[nH]ncc2Br)c1 | -11.3% (inactive)
COc1cc(CNn2c(C)n[nH]c2=S)cc(Cl)c1OCc1ccccc1 | 16.3% (inactive)
CC1CCCC/C1=N\NC(=S)Nc1ccccc1 (stereo unspecified) | -33.2% (inactive)
NC(=O)c1ccc(N=C2C(=O)Nc3ccc([N+](=O)[O-])cc32)cc1 | 52.5% (active)
NC(=O)c1ccsc1NC(=O)CSc1nnc(Nc2ccccc2)s1 | 0.1% (inactive)
CCC(CC)NC(=O)COC(=O)CCC(=O)c1cccs1 | 4.9% (inactive)
O=C(CNCc1ccc(F)cc1)Nc1ccccc1[N+](=O)[O-] | 5% (inactive)
CNC(=S)N(CCc1c(C)[nH]c2ccc(OC)cc12)Cc1cccnc1 | 16% (inactive)
O=C(CN1C(=O)COc2ccccc21)NCCCN1CCN(Cc2ccccc2)CC1 | 4.6% (inactive)
Cc1cccc(-n2c3nc(=O)[nH]c(=O)c-3cc3c(C)nn(-c4ccccc4)c32)c1 | 6.4% (inactive)
O=C(CSc1nc2ccc(Cl)cc2[nH]1)NCc1ccco1 | 1.5% (inactive)
Cc1oc2cc(O)ccc2c(=O)c1Oc1ccccc1 | 9.2% (inactive)

Structure (SMILES) | inhibition
Cc1ccn2c(=O)cc(C)nc2c1 | 4.8% (inactive)
COc1ccccc1-n1c(-c2ccc(NS(C)(=O)=O)cc2)n[nH]c1=S | -0.6% (inactive)
CCOC(=O)c1cccc(C(=O)OCC)n1 | 7.8% (inactive)
Cc1cccc(CSc2nc(N)c(C#N)c(-c3cccs3)c2C#N)c1 | 6.6% (inactive)
COC(=O)c1ccccc1NC(=O)COC(=O)/C=C/c1ccco1 | -15% (inactive)
Cc1cccc(C)c1NC(=O)C1(N(Cc2ccco2)C(=O)Cn2nnnc2N)CCCCC1 | 4.1% (inactive)
CC(C)c1ccc(O)c(NC(=S)NC(=O)CCc2ccccc2)c1 | 12.8% (inactive)
Cc1ccc(C)c(N(CC(=O)N/N=C/c2ccc(-c3ccc([N+](=O)[O-])cc3)o2)S(=O)(=O)c2ccccc2)c1 | 10.6% (inactive)
Cc1ccc(C(=O)N/N=C/c2ccc(-c3ccccc3[N+](=O)[O-])o2)cn1 | 52.2% (active)
COc1ccc(S(=O)(=O)N2CCOCC2)cc1NC(=O)CN1CCCCCC1 | -4.3% (inactive)
COc1cc([N+](=O)[O-])ccc1NC(=O)/C=C/C(=O)O | -26.7% (inactive)
CC(C)(Cc1ccc(O)cc1)NC(=O)CC(=O)N=Nc1c(O)[nH]c2ccc(Br)cc12 | 1.3% (inactive)
COc1cc2c(C#N)c(N3CCc4ccccc4C3)nc(N)c2c(N)n1 | 64.3% (active)
O=c1[nH]cnc2c1sc(=S)n2-c1ccccc1 | 50.7% (active)
Cc1noc(C(=O)Nc2c(C)n(C)n(-c3ccccc3)c2=O)c1Cl | -5.9% (inactive)
COC(=O)CCC(=O)COc1ccc(OC)cc1C#N | 1.1% (inactive)
O=C(NC(NC(=O)c1ccccc1)C(=O)c1ccccc1)c1ccccc1 | 109% (active)
COc1cccc(Nc2nc(CC(C)=O)ns2)c1 | -2% (inactive)
O=C1NN=C(c2ccccc2)CC1c1ccc(Cl)cc1Cl (stereo unspecified) | 4.2% (inactive)
COc1cc(-c2nnc(SCc3cc(=O)oc4cc(O)c(O)cc34)o2)cc(OC)c1OC | 60.1% (active)
COc1ccc2c(c1)-c1nc(/N=C/c3ccc(O)cc3)sc1CC2 | 80.2% (active)
CCN1C(=O)c2cccc3c(S(=O)(=O)Nc4ccccc4)ccc1c23 | -1% (inactive)

Structure (SMILES) | inhibition
O=C(COC(=O)c1ccccc1NC(=O)C1CC1)c1ccc2c(c1)OCCO2 | 20.7% (inactive)
O=C(Nc1cccc(S(=O)(=O)Nc2ccc(Cl)cc2)c1)c1ccc(Cl)nc1 | 15.9% (inactive)
O=S(=O)(c1ccc(Cl)cc1)c1cnc2ccccc2n1 | -6.4% (inactive)
COc1ccccc1NC(=S)N1CCC(C(=O)c2ccc(F)cc2)CC1 | 1.3% (inactive)
CCN(C(=O)CSc1nnc(Cn2nnc3ccccc32)o1)c1nc(C)cs1 | 9.1% (inactive)
O=c1c2ccccc2sn1-c1cc(S(=O)(=O)N2CCOCC2)ccc1N1CCCC1 | 92.7% (active)
O=C(Nn1cnnc1)c1ccc(Br)s1 | -17.3% (inactive)
Cc1cc(N=Cc2c(O)ccc3ccccc23)no1 | 43.9% (inactive)
Cc1cc(C)c(NC(=O)COC(=O)c2cccc3c2C(=O)c2ccccc2C3=O)c(C)c1 | 5.1% (inactive)
CCCN1CCCc2ccccc21 | -40.1% (inactive)
O=C1CCN2C=Nc3cccc4ccc1c2c34 | 84.5% (active)
COc1ccc(-n2ccnc2SCC(=O)NC2CCCC2)c(OC)c1 | -3.3% (inactive)
CCNc1nc(NCC)nc(N/N=C/c2ccc(Br)cc2)n1 | -0.7% (inactive)
COc1ccccc1NC(=O)Cn1cnc2c(oc3ccccc32)c1=O | 4.7% (inactive)
CCOC(=O)C1CCN(C(=O)COc2ccc(Cl)cc2)CC1 | 0.2% (inactive)
CNC(=O)c1nn(-c2ccc(Cl)cc2)ccc1=O | 6.2% (inactive)
CN(Cc1ccncn1)C(=O)CC1C(=O)NCCN1Cc1cccc(Oc2ccccc2)c1 (stereo unspecified) | 4.2% (inactive)
Cc1ccccc1NC(=O)C1c2cccc[n+]2CC(=O)N1Cc1ccc2c(c1)OCO2 (stereo unspecified) | -17.8% (inactive)
Cc1cnccc1CN(C)Cc1cn(C)nc1-c1ccc(Oc2ccccc2)cc1 | 14.4% (inactive)
CCOc1cc(C(=S)N2CCOCC2)ccc1O | 66.8% (active)
CCOC(=O)c1sc(/N=C/N(C)C)nc1C | -4.1% (inactive)
COc1cc(/C=N/Nc2nc(C)nc3c2cnn3-c2ccccc2)ccc1O | 6.9% (inactive)

From PubChem BioAssay AID1209 (Sanford-Burnham Center for Chemical Genomics, 2008)
